The list is a sample of the results.
aSyn UTR act – Activators working through SNCA 5'UTR binding (MLPCN). 300,000 compounds, 7.1% hits. activity score, % (tested at 7.5 µM), hits read low. AID 1814. alpha-synuclein 5'UTR reporter, activators screen; in the data active means activity score below about -60%
Hits are given with their value; - = inactive.

SMILES | aSyn UTR act
O=C1NC(c2ccccn2)Nc2sc3c(c21)CCC3 (stereo unspecified) | -123.6
CN1CCN(C(=O)c2cc(-c3ccccc3)on2)CC1 | -80.2
O=C(Nc1ccc(Cl)c(Cl)c1)c1ccncc1 | -149
O=C(COC(=O)c1ccccc1Cl)NCCC1=CCCCC1 | -79
Clc1cccc(Nc2nc(-c3cccnc3)cs2)c1 | -270.8
CC(=O)c1ccc(NC(=O)C(C)OC(=O)c2ccc3c(c2)nc(C)n3-c2ccccc2)cc1 (stereo unspecified) | -91.0
c1ccc(-c2nnc(-c3ccco3)o2)cc1 | -137
CCCCOc1ccc(-c2nnn(CC(=O)NCc3ccco3)n2)cc1 | -165.3
C=CCn1cccc(C(=O)Nc2ccc(C)c(Cl)c2)c1=O | -140
O=C1c2sc3nc4ccccc4n3c2C(=O)N1c1ccccc1Cl | -72
O=C(O)c1ccc(N/N=C/c2ccc(-c3ccc(Cl)cc3Cl)o2)cc1 | -62
COc1cc(/C=C2\CC(C(C)(C)C)C/C(=C\c3cc(OC)c(OC)c(OC)c3)C2=O)cc(OC)c1OC (stereo unspecified) | -
O=C(c1cc(-c2cccc(O)c2)on1)N1CCCC1 | -106.5
C=CCNC(=S)N/N=C/c1ccc(-c2ccc(OC)cc2)o1 | -61.8
CCC(C(=O)Nc1ccc2c(c1)OCCO2)n1nnc2ccccc2c1=O (stereo unspecified) | -133
O=C(/C=C/c1ccco1)NC(=S)Nc1ccccc1O | -120.6
Cn1nccc1C(=O)NC(=S)Nc1sc2c(c1C#N)CCCCC2 | -148
CCOc1ccc2[nH]c3c(NCCCOC)ncnc3c2c1 | -96
O=C(/C=C/c1cccs1)Nc1ccncc1 | -126
C/C(=N\Nc1cc(N2CCOCC2)ncn1)c1cccc([N+](=O)[O-])c1 | -81.4
CC(=O)c1c(C)[nH]c(C(=O)NCCc2c[nH]c3ccccc23)c1C | -89
COc1ccc(C2C=C(c3ccccc3)Nc3nnnn32)cc1 (stereo unspecified) | -168
COc1ccc(/C=C/C2=NNC(=O)CC2)cc1 | -
O=C(CCCc1ccccc1)c1ccccc1 | -105
COc1ccc(NC(=O)c2nc3nccc(C)n3n2)cn1 | -72.3
SMILES | aSyn UTR act
CCC(=O)c1ccc(OCc2ccc(C#N)cc2)cc1 | -112.2
CCOC(=O)c1sc(=NC(=O)c2cccs2)n(C)c1C | -122
Cc1cc(-c2ccc(C(C)C)c(S(=O)(=O)N3CCN(c4ccccc4)CC3)c2)on1 | -
COc1cc(/C=N/N=C2/NC(=O)C(CC(=O)O)S2)ccc1OCc1cccc(Cl)c1 (stereo unspecified) | -184.9
C(=N\N1CCN(c2ccccn2)CC1)/c1ccccn1 | -115
COc1cccc(N2C(C(C)=O)=NN(c3ccccc3)C2c2ccc(N3CCOCC3)cc2)c1 (stereo unspecified) | -82.1
CCC(=O)Nc1ccc(OCc2nc3ccccc3s2)cc1 | -125
Nc1c(C(=O)Nc2ccc3c(c2)OCCO3)nnn1Cc1ccc(F)cc1 | -178.8
Clc1ccc(C2=NNC(=NCC3CCCO3)SC2)cc1 (stereo unspecified) | -73
O=C(O)c1ccc(N/N=C/c2ccc3nccnc3c2)cc1 | -
c1ccc(Nc2nc3ccccc3n3nnnc23)cc1 | -75
N#C/C(=C\c1ccc(N2CCOCC2)o1)c1ccccc1 | -223
c1ccc(-c2nnc(SCCC3OCCCO3)o2)cc1 | -111.3
S=C(Nc1ccc(Cl)cc1)NC1CCCCC1 | -73.3
CCSc1ncc(/C=N/Nc2ccc([N+](=O)[O-])cc2)n1C | -193.9
CN(C)c1ccc(NC(=O)Nc2ccc3c(c2)nnn3C)cc1 | -109.2
COc1ccc(-n2cc(-c3ccccc3)nc2SC)cc1 | -121
CCc1ccc(CNc2ccc3c(c2)ncn3CC)cc1 | -176.8
Cc1cc(N/N=C/c2ccccc2Br)nc2ccccc12 | -196
CCN(CC(=O)Nc1c(F)cccc1F)C(=O)/C=C/c1ccc(S(=O)(=O)N2CCCCCC2)cc1 | -
O=C(NNc1nc(-c2ccc(Br)cc2)cs1)c1ccco1 | -105.1
O=C(/C=C/c1ccccc1)Nc1cccnc1Oc1ccccc1F | -126
CCCC(C)NC(=O)c1ccc(-c2ccccc2)cc1 (stereo unspecified) | -108.6
Cc1c(C(=O)Nc2ccc3c(c2)OCO3)oc2ccccc12 | -137
Cc1ccc(C(=O)/C=C\Nc2ccc(C)c(C)c2)cc1 | -195
SMILES | aSyn UTR act
Nc1ccc(-c2cc3ccccc3oc2=O)cc1 | -
Cc1cccnc1NC(=S)NCCc1ccccc1 | -155
COc1ccc(-n2nc(N)c(C(N)=O)n2)cc1 | -67.9
Cc1ccccc1NCC(=O)N/N=C/C(Br)=C/c1ccccc1 | -66.1
Cc1ccccc1-c1nnc(SCc2ccc(F)cc2)o1 | -126.5
COc1cc(C)ccc1OCCCOc1ccccc1Cl | -207.3
Cc1ccc(NC(=O)CSc2ncccc2C(=O)Oc2cccc([N+](=O)[O-])c2)cc1Cl | -157
Nc1ccc(-c2nc3ccc(-c4nc5ccccc5o4)cc3[nH]2)cc1 | -215
CCC1CCCCN1S(=O)(=O)c1ccc2c(c1)CCN2C(C)=O (stereo unspecified) | -
Cc1c(O)ccc(/C(Cc2ccc3ccccc3n2)=N\N)c1O | -64.0
Cc1cccc(N=Nc2cn[nH]c2-c2ccco2)c1 | -125
CN(C)c1ccc(/C=C2\SC(=O)N(CCc3nnc(N)s3)C2=O)cc1 | -
c1ccc(Cn2c(Sc3nnnn3-c3ccccc3)nnc2-c2ccccc2)cc1 | -74
COc1ccc(C(=O)C(CN2CCOCC2)c2ccccc2)cc1 (stereo unspecified) | -80
CCCCS/C(N)=N/N=C/c1cc(C)ccc1O | -76.4
CC(=O)NC(c1ccc(C(C)C)cc1)c1ccc2cccnc2c1O (stereo unspecified) | -
Cc1ccc(N=C2NC(=O)/C(=C/c3cccn3C)S2)cc1C | -127
Cc1ccc2nc(NC(=O)c3ccc(Br)o3)sc2c1 | -82
O=C(CN1C(=O)S/C(=C\C=C\c2ccccc2)C1=O)N1CCOCC1 | -126.3
CC(/C=N/NC(=O)c1nnn(-c2nonc2N)c1C(C)C)=C\c1ccco1 | -62
CC(=O)Nc1ccc(NC(=O)c2sc3nc4n(c(=O)c3c2C)CCCCC4)cc1 | -
CN(C(=O)COC(=O)c1ccc(Cl)cc1N)C1CCCCC1 | -82
O=c1[nH][nH]c(-c2ccccc2O)c1C(C[N+](=O)[O-])c1ccc(Cl)cc1Cl (stereo unspecified) | -83
NS(=O)(=O)c1cccc(NC(=O)Nc2ccc(Cl)cc2)c1 | -92
O=C(CCCCl)Nc1nc(-c2ccc3c(c2)OCCO3)cs1 | -116.9
SMILES | aSyn UTR act
COc1ccc(C(=O)/C(C#N)=N/Nc2ccc([N+](=O)[O-])cc2)cc1 | -
CCOc1cnc(-c2ccc(Cl)cc2)o1 | -105
CC(=O)N(C(C)=O)c1ncc2c([nH]c3ccccc32)c1C#N | -
CCOC(=O)c1sc(=NC(=O)c2ccc(Cl)s2)n(C)c1C | -194
Cc1c(/C(O)=C2\C(=O)C(=O)N(CCN(C)C)C2c2cccs2)cnn1-c1ccccc1 (stereo unspecified) | -88
O=[N+]([O-])c1ccc(N=NNc2ccccc2)cc1 | -139
COc1ccc(NC(=O)c2ccccc2NC(=O)CSc2ccccc2)cc1 | -78.9
N/C(=N\OC(=O)c1ccco1)c1ccc(Br)cc1 | -199.7
CCCCc1ccc(-c2csc(/C(C#N)=C\c3ccco3)n2)cc1 | -106
COc1ccccc1C(=O)Nc1ccc(N2CCCCC2)cc1 | -65.9
Cc1sc(NC(=O)c2ccc(F)cc2)c(CN2CCCCCC2)c1C | -174
Cc1ccc(N/N=C/C=C/c2ccco2)cc1 | -157
O=C(Nc1nc2c(F)cc(F)cc2s1)C1CC1 | -107.4
